From PubChem BioAssay AID1159580 (chemical genetic matrix, 2015)
In all, about 5,500 compounds went through this assay and about 2,000 (36%) were called active. Inconclusive results (about 18%) are left out. No stated cut-off is given here; in the data, active means normalized growth mostly below about 0.91 (no sharp cut-off); inconclusive means no clear call, values can overlap the other calls; inactive means mostly above about 0.92. Some of the results follow.

Assay: chemical genetic growth profiling, strain panel (AID 1159580);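 further: tested at 20 µM; growth read once vehicle control cultures reached saturation at 30 °C; 1 = growth at the plate median or of vehicle wells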
Details: S. cerevisiae deletion strains, growth OD

Measured: normalized growth

CC(=O)Nc1c(I)c(NC(C)=O)c(I)c(C(=O)O)c1I
inactive: locus YHR030C, strain SLT2, stronger effect = lower value 0.975 | locus YHR079C, strain IRE1, stronger effect = lower value 1 | locus YJL095W, strain BCK1, stronger effect = lower value 0.989 | locus YJR066W, strain TOR1, stronger effect = lower value 0.932 | locus YLR113W, strain HOG1, stronger effect = lower value 0.977 | locus YNL183C, strain NPR1, stronger effect = lower value 0.941 | locus YOR231W, strain MKK1, stronger effect = lower value 0.99 | locus YPL256C, strain CLN2, stronger effect = lower value 0.974
